Laboratory results as given in PubChem BioAssay (NCATS).
Results filed as inconclusive are left out. A number with no mark means an inactive call. The call rests on the fitted dose curve; in most records, active means well fitted curve in the direction sought with a large enough effect in the signal ratio, with a control signal flat (not every such curve was filed as active); inconclusive means small, poorly fitted or top-dose-only effect, or effect the other way, or a change in a side signal; inactive means no such curve, though single readings can be large or run the other way; the % refers to the signal ratio.

Target: Estrogen receptor (Homo sapiens) (UniProt P03372)
Experiment: qHTS assay for small molecule antagonists of estrogen receptor alpha signaling (AID 588513)
Details: ER-alpha-UAS-bla HEK293, beta-lactamase ratio, antagonist mode; series mostly up to 76.9 µM; activity, negative = inhibition: at the top concentration
Excerpt: NIH Chemical Genomics Center [NCGC]
U.S. Environmental Protection Agency [EPA]
National Institutes of Environmental Health Sciences [NIEHS]
National Toxicology Program [NTP]
Estrogen receptor alpha (ER-alpha) is an important member of nuclear hormone receptors. ER-alpha plays important role in breast cancer as well as in other women's health issues. The majority of breast cancers is estrogen receptor (ER) positive and depends on estrogen for growth. There is also growing concern for some of environmental chemicals which may contribute the increasing the incidence of breast cancer. Therefore, it is important to understand the effect of environmental chemicals in ER-alpha signaling pathway.
NCGC Assay Protocol Summary
Using a beta-lactamase reporter-gene under control of the ER response element, a cell-based assay [ER-alpha-UAS-bla GripTiteTM cell-Based Assay from Invitrogen] was used to measure ER-alpha signaling pathway in antagonist mode. ER-alpha-UAS-bla-GripTite HEK 293 cells were used with assay medium containing 2% charcoal/dextran treated FBS, 0.1 mM NEAA and 1 mM sodium pyruvate. Cells were cultured in this assay medium overnight in the flasks before the assay. The assay was performed in clear bottom black Greiner 1536-well plates. 17-beta-estradiol was used as a positive control in the screen. Library compounds were measured for their ability to inhibit the reporter gene activity. Compounds were screened in a titration series in 1536-well format. […] Data was normalized relative to 17-beta-estradiol control (0.5nM, 100%), and DMSO only wells (basal, 0%). Concentration-response titration points for each compound were fitted to the Hill equation yielding concentrations of half-maximal inhibition (IC50) and maximal response (efficacy) values.
qHTS protocol for ER-alpha beta-lactamase assay in antagonist mode
[Step] [Parameter] [Value] [Description]
1. Reagent; 5 uL; 5000 cells/well
2. Incubation; 37 C for 4 hrs
- Dose response, Start 38uM, 1:2 dilutions with duplicates
- Two columns with 38 and 19uM (final) concentration.
5. Agonist (Stimulator); 1uL; 17-beta-estradiol at 0.5nM (final) concentration
6. Incubation; 37 C for 18 hrs
7. Detection reagent; 1 uL of CCF4-dye
8. Incubation; RT for 2 hrs
9. Detection; Fluorescence; Envision plate reader or Acumen plate reader
On the % scale 0 is the no-effect control and ±100 the full control effect.

Chain of Estrogen receptor (Homo sapiens) (P03372 whole entry, looked up): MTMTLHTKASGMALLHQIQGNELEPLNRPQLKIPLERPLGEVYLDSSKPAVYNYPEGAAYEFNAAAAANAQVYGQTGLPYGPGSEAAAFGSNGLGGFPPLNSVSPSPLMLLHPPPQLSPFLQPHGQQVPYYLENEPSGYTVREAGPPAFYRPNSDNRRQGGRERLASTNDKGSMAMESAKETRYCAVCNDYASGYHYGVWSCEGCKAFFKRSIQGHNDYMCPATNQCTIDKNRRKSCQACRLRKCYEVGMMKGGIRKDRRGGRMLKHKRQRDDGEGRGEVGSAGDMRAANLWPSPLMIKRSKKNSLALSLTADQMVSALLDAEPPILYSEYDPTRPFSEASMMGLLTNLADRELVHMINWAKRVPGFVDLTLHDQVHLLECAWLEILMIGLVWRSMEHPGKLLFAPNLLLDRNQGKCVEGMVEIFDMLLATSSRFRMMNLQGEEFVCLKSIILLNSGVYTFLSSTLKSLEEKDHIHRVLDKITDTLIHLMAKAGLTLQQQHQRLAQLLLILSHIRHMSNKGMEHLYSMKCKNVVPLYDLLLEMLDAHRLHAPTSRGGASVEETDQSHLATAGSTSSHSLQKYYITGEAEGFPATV

Row | Structure (SMILES) | activity, negative = inhibition [%]
1 | Cc1ccc(S(=O)(=O)NC2CCCCC2)cc1 | -2.28
2 | FC(F)(F)c1cccc(Cl)c1 | -20.1
3 | CN(C)CCCCl | 14.3
4 | OC/C(Br)=C(\Br)CO | -2.85
5 | ClCCl | 13.5
6 | Cc1ccc(N(C)C)cc1 | -19.5
7 | C=CCOC(=O)CCCCCCCC | -10.1
8 | CCCCC(=O)N(C)C | 13.8
9 | CCCCCCCCC | -2.9
10 | C=CCCCC | 1.3
11 | CC=C(Cl)Cl | -7.99
12 | O=C(O)CCSSCCC(=O)O | -0.641
13 | CC(C)(c1cc(Br)c(OCC(Br)CBr)c(Br)c1)c1cc(Br)c(OCC(Br)CBr)c(Br)c1 (stereo not given) | 20.1
14 | O=[N+]([O-])c1cccc(C(F)(F)F)c1 | -14.9
15 | Cc1ccc(C)c(N)c1 | 6.56
16 | NC(=O)c1cccc([N+](=O)[O-])c1 | 15.3
17 | Cc1ccc(Br)cc1 | -2.6
18 | Cc1cc(C)cc([N+](=O)[O-])c1 | -16.7
19 | C(=C/c1ccccc1)/c1ccccc1 | 13.9
20 | CC(C)CO | 9.64

Row | Structure (SMILES) | activity, negative = inhibition [%]
21 | C=Cc1ccccc1C=C | -8.72
22 | Nc1cccc(C(F)(F)F)c1 | 0.991
23 | CNC(=O)N(c1ccccc1)c1ccccc1 | 19.4
24 | Cc1cc(C)c(N)cc1C | 23.2
25 | CC(C)=C1CCC(C)CC1=O (stereo not given) | -7.59
26 | Cc1cc(C(=O)O)ccc1[N+](=O)[O-] | 7.24
27 | Cc1cccc(C(=O)O)c1 | -0.776
28 | O=[N+]([O-])c1ccc(CCO)cc1 | 5.02
29 | C=C(C)C1CC=C(C)C(OC(C)=O)C1 (stereo not given) | 18.9
30 | OC(CCl)CCl | 6.04
31 | CC(=C/C=C/C(C)=C/C=C/C=C(C)/C=C/C=C(C)/C=C/C(=O)O)/C=C/C(=O)O | 2.58
32 | Cc1ccc(CO)cc1 | 22.2
33 | CNc1ccc([N+](=O)[O-])cc1 | 29.1
34 | C=CC(=O)NC(C)C | 16.6
35 | Oc1c(Cl)ccc(Cl)c1Cl | -17.1
36 | CCC(C)(C)C(=O)O | -5.41
37 | CCC(C)(C)C | 10.7
38 | Nc1ccc(Cl)cc1[N+](=O)[O-] | 29.4
39 | CC(=O)OCc1ccco1 | 37
40 | CCOc1ccccc1N | 1.67
